# Assay outcomes: PubChem, National Center for Advancing Translational Sciences (NCATS)
# PI5P4K alpha inh: blocks human PI5P4K alpha kinase activity; PI5P4Kalpha enzyme, ADP-Glo luminescence, 60 min; active compounds read low; max response, %; 330,000 tested, 1.2% active; P48426; active = max response of -50% or lower; inconclusive = between -30% and -50%; inactive = -30% or higher; note: value at the top dose of about 77 µM
#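 Controls without substrate or without enzyme flank wells where PI5P4Kalpha converts substrate using 5 microM ATP (final). Incubation lasts 60 minutes at room temperature; ADP formed is read by ADP-Glo luminescence.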
# PI4K2A block: inhibitors of human PI4K2A. Q9BTU6. purified PI4K2A, ADP-Glo luminescence, 1 h; active compounds read low. activity change, negative = inhibition, % at 76.9 µM. 420,000 tested, 0.13% active; in the data active = activity change below about -50%; inconclusive = mostly about -30% to -49%;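 note: -100% = wells without enzyme as full effect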
#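 PI4K2A activity was measured by ADP-Glo luminescence: enzyme (4 ug/mL stock) and phosphatidylinositol (1.2 mM stock) in Tris pH 7.5/MgCl2/EGTA/Triton X-100 buffer were reacted with ATP (300 microM stock) for one hour at ambient temperature.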
# Tb PFK block: blocks T. brucei phosphofructokinase; 330,000 tested, 0.17% active; AID 485367; O15648; T. brucei PFK, ADP-Glo luminescence; Potency, µM (series often up to 57.5 µM), for inactives: at the highest dose activity, negative = inhibition, usual class: inhibitors;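 note: potency is the fitted concentration of half-maximal effect; 0% = uninhibited 1x PFK enzyme wells and -100% = no-enzyme wells; nearly all actives have a fitted effect of over 60% in size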
# Target sequence (O15648 whole entry, looked up): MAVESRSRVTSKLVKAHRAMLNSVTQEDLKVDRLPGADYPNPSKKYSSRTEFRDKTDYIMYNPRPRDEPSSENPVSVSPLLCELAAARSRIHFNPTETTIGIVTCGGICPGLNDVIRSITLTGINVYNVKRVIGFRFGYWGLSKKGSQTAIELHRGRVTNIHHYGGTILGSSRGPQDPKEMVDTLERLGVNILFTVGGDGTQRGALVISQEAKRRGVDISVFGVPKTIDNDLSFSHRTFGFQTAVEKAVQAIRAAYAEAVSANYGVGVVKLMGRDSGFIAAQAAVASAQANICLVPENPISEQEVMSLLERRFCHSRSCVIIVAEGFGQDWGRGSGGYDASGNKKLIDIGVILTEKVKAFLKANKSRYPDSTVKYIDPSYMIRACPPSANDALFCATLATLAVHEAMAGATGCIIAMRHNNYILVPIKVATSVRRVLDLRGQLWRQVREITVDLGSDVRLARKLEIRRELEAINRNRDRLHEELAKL
#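 PFK 1.25 nM, F6P 0.5 mM, ATP 0.1 mM, 0.1 M TEA pH 8.0, 5 mM MgCl2, 0.01% Tween20, 0.1% BSA; 45 min RT. ADP-Glo readout. qHTS titration up to 57 uM; curves fitted, compounds curve-classed.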
# Pin1 inhibitor: blocks the human prolyl isomerase Pin1 | Pin1 FP peptide displacement, HiFluor488, 10 min | Potency, µM (series often up to 115 µM), inactives show at the top dose activity, negative = inhibition, most hits filed as inhibitors | AID 504891 | Q13526 | 390,000 tested, 0.009% active; active = well fitted inhibition curve with a large enough effect in the polarisation, with a control signal flat, not every such curve was filed as active; inconclusive = small, poorly fitted or top-dose-only effect, or effect the other way, or a change in a side signal; inactive = no such curve, though single readings can be large or run the other way; the % refers to the polarisation; note: potency is the fitted concentration of half-maximal effect
# Target sequence (Q13526 whole entry, looked up): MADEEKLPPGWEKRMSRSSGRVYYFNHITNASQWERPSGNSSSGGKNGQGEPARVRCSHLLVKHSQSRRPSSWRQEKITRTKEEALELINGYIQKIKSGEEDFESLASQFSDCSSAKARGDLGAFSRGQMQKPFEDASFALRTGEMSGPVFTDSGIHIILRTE
# Tb PGK inh: blocks T. brucei phosphoglycerate kinase; P07378; PGK/GAPDH coupled, Kinase-Glo luminescence, 60 min; Potency, µM (series often up to 57.5 µM), without a hit: at the top dose activity change, negative = inhibition, hits mostly inhibitors; 380,000 tested, 0.043% active; AID 602233; note: potency is the fitted concentration of half-maximal effect; nearly all actives have a fitted effect of over 60% in size
#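 Recombinant glycosomal PGK reaction used 1,3-bisphosphoglycerate generated in-well by GAPDH (100nM final) in 100mM TEA pH 7.6, 5mM MgCl2, 0.01% Tween-20. After 60 minutes at room temperature, ATP was read by Kinase-Glo Plus luminescence end-point.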
# * marks the source's active call; other numbers are inactive results; i = inactive; u = inconclusive; x = no result shown. Only a selection was taken, and hits are over-represented in it overall. Unless noted, calls come from the whole dose curve; as a rule, active = well fitted curve in the direction sought with a large enough effect; inconclusive = small, poorly fitted or top-dose-only effect, or another doubt; inactive = no such curve, though single readings can be large; an effect the other way counts as inactive or inconclusive. Unless noted, % is set by controls: 0 for no effect and ±100 for the full control effect.
SMILES,PI5P4K alpha inh,PI4K2A block,Tb PFK block,Pin1 inhibitor,Tb PGK inh
CCn1nc(-c2ccccc2)nc2c(=O)n(C)c(=O)nc1-2,-8,-57*,-7%,u,u
CCOc1ccc(NS(=O)(=O)c2ccc(Cl)c(N=Nc3c(O)[nH]c(=S)[nH]c3=O)c2)cc1Br,u,-1,x,x,22µM*
COc1cc([C@@H]2c3cc4c(cc3[C@H](OC(C)=O)[C@H]3COC(=O)[C@@H]23)OCO4)cc(OC)c1OC,x,x,x,0%,x
O=C(Nc1ccc(Cl)cc1C(=O)c1ccccc1)c1ccccc1,2,4,-5%,2%,-9%
O=C(CNCc1c(F)cccc1F)N1CCC2(CC1)OCCO2,x,5,x,x,x
Cc1ccc(-n2nc3c(N4CCC(C(=O)NCCc5ccccc5)CC4)nnc(C)c3c2C)cc1,x,-3,x,37%,7%
COc1ccc2nc(NC(=O)c3nc(S(=O)(=O)Cc4cccc(C)c4)ncc3Cl)sc2c1,x,u,x,u,-6%
Cc1ccsc1/C=C1\C(=O)NC(=S)N(C)C1=O,-84*,-22,-8%,1%,-14%
C[N+]1(C)C2CC[C@H]1CC(OC(=O)C(CO)c1ccccc1)C2 (stereo partly specified),1,-6,-14%,10%,i
C=CCn1c(O)c(/C=N/NC(=O)c2ccncc2)c(=O)[nH]c1=O,-50*,-1,2%,-5%,6%
CC[C@H]1C[C@@H]2C[C@H]3c4[nH]c5ccc(OC)cc5c4CCN(C2)[C@@H]13,x,i,x,x,x
Cc1c(Cl)cccc1NC(=O)CN1C(=O)C(C)N=C(c2ccccc2)c2ccccc21 (stereo unspecified),x,1,x,-1%,-4%
CC1(C)CC/C(=C/c2ccc(Cl)cc2)C1(O)Cn1cncn1 (stereo unspecified),x,i,x,x,x
CN1CCN(c2ccc([N+](=O)[O-])c(Sc3ccccn3)c2)CC1,3,5,0%,1%,-5%
Cc1cccc(C(C)c2cnc[nH]2)c1C (stereo unspecified),x,-1,x,x,x
Cc1cc(/C=C2\C(=O)NC(=O)N(c3ccc(Cl)cc3)C2=O)c(C)n1-c1sc2c(c1C#N)CCCC2,-57*,-7,0%,u,-14%
O=C1NC(=O)C(=Cc2cc(Cl)ccc2OCc2ccc(C(=O)O)cc2)C(=O)N1,-71*,-22,0%,-11%,i
O=C(O)c1ccccc1NS(=O)(=O)c1cccc(N=Nc2c(O)[nH]c(=S)[nH]c2=O)c1,-74*,-2,u,-19%,-3%
O=C1NC(=O)N(Cc2ccccc2)C(=O)/C1=C\C=C\c1ccco1,-62*,-23,-22%,u,10%
Cc1ccc(/C=C2\C(=O)NC(=O)N(CCc3ccc(F)cc3)C2=O)o1,-53*,u,5%,31%,x
CCc1ccc(N2C(=O)NC(=O)/C(=C\c3cc(C)n(-c4cc(C(=O)O)cc(C(=O)O)c4)c3C)C2=O)cc1,-64*,-12,u,u,-24%
O=C1NC(=O)C(=Cc2cccc(OCCOc3ccccc3)c2)C(=O)N1,-52*,-26,0%,2%,-3%
CN1C(=O)/C(=C\c2ccc(N3CCCCC3)o2)C(=O)NC1=S,-3,1,-3%,u,-10%
C=CCC1(C(C)CC)C(=O)NC(=O)NC1=O (stereo unspecified),x,1,x,x,x
O=C(N/N=C/c1c(O)n(Cc2ccccc2)c(=O)[nH]c1=O)c1ccncc1,-56*,-4,4%,0%,-1%
SMILES,PI5P4K alpha inh,PI4K2A block,Tb PFK block,Pin1 inhibitor,Tb PGK inh
C=C1C(=O)O[C@@H]2C[C@@H](C)[C@@H]3C=CC(=O)[C@@]3(C)[C@@H](OC(=O)CC(=O)O[C@H]3[C@@H]4C(=C)C(=O)O[C@@H]4C[C@@H](C)[C@@H]4C=CC(=O)[C@]43C)[C@H]12,-66*,-70*,-27%,57%,u
Cc1ccc(N2C(=O)NC(=O)/C(=C\c3cc(C)n(-c4ccc(C(=O)O)cc4)c3C)C2=O)cc1,-26,-26,4%,4%,-8%
Cc1cccc(N2C(=O)NC(=O)/C(=C\c3cccn3-c3ccc(Cl)cc3)C2=O)c1,-52*,-50*,14%,21%,-3%
CC[C@H](C)/C=C(C)/C=C/C1=CC2=C(Cl)C(=O)[C@@](C)(OC(C)=O)C(=O)C2=CO1,-87*,u,x,37%,u
O=c1c2ccccc2nc(CNc2ccccc2)n1-c1ccccc1,1,7,-5%,u,-7%
Cc1ccc(OCCOc2cccc(C=C3C(=O)NC(=O)NC3=O)c2)c(C)c1,-62*,u,3%,2%,-2%
CN1C(=O)/C(=C/c2ccc(Cl)s2)C(=O)NC1=S,-80*,-11,2%,20%,-2%
CN1C[C@H](CO)C[C@@H]2c3cccc4[nH]cc(c34)C[C@H]21,1,0,-8%,-2%,0%
CCCCCCCCn1sccc1=O,-77*,1,u,-2%,i
Cc1cc(/C=C2\C(=O)NC(=O)N(Cc3ccccc3)C2=O)c(C)n1-c1ccc(Cl)c(C(=O)O)c1,-94*,-24,-12%,40%,13µM*
O=C(NCc1cccnc1)Nc1ccc([N+](=O)[O-])cc1,0,-2,-12%,3%,i
CN1C(=O)/C(=C/C=C/c2ccco2)C(=O)NC1=S,-90*,-16,u,u,28µM*
CCN(CC)C(=O)N[C@H]1C[C@@H]2c3cccc4[nH]cc(c34)C[C@H]2N(C)C1,-75*,-22,0%,u,-1%
COCC(=O)N(c1c(C)cccc1C)C(C)C(=O)OC (stereo unspecified),x,-3,x,x,x
CCc1nn2c(=O)c(C)c(N3CCNCC3)nc2s1,x,x,x,1%,x
Cn1c(O)c(C=Nc2ccccc2-c2ccccc2)c(=O)n(C)c1=O,3,7,-2%,-1%,2%
O=C(O)CC1OCC=C2CN3CCC45C6=CC(=O)C(=O)C([N+](=O)[O-])=C6NC4C1C2CC35 (stereo unspecified),1,-61*,-17%,u,u
Cc1ccc2c(C)cccc2c1,-71*,6,x,4%,2%
O=[N+]([O-])c1ccc(Cl)c([N+](=O)[O-])c1,-2,16,-19%,12%,0%
CCOc1cc(/C=C2\C(=O)NC(=O)N(CCc3ccc(F)cc3)C2=O)ccc1O,-58*,u,0%,u,-3%
O=c1[nH]c2cc(Cl)ccc2n1C1CCNCC1,x,-1,x,x,x
C[N+]1(C)[C@@H]2CC[C@H]1CC(OC(=O)[C@@H](CO)c1ccccc1)C2 (stereo partly specified),-58*,2,-4%,1%,u
O=C(N/N=C\C1C(=O)NC(=S)N(c2ccccc2)C1=O)c1ccc(O)cc1 (stereo unspecified),-57*,-3,-1%,9%,i
Cc1nnc(NC(=O)c2cccn(Cc3ccc(Cl)cc3)c2=O)s1,x,-4,x,0%,8%
